Sampled rows, rich in hits. Any-hit rate of the full collection: about 0.4%.
AID inh = activation induced cytidine deaminase inhibition; Q9GZX7; AID deamination FRET fluorescence, UDG-coupled, 4 h; Potency, µM (highest dose often 115 µM), usual class: inhibitors; hit rate 0.32% among 91,000; note: nearly all actives have a fitted effect of over 25% in size
Target sequence (Q9GZX7 whole entry, looked up): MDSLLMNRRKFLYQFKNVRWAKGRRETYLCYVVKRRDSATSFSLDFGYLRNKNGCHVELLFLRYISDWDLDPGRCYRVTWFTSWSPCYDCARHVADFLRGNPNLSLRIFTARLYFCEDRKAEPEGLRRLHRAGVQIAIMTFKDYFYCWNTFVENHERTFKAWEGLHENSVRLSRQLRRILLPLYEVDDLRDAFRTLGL
UDG counter = counter-screen for AID inhibitors: uracil-DNA glycosylase inhibition. FRET deamination/UDG coupled assay, UDG read, 4 h. Potency, µM (top dose mostly 115 µM), most hits filed as inhibitors. hit rate 0.14% among 91,000; note: nearly all actives have a fitted effect of over 65% in size
Each line names hits and unclear results; the compound was inactive in the other large screens. Calls come from the whole dose curve; as a rule, active = well fitted curve in the direction sought with a large enough effect; inconclusive = small, poorly fitted or top-dose-only effect, or another doubt; inactive = no such curve, though single readings can be large; an effect the other way counts as inactive or inconclusive.

CCn1cc(S(=O)(=O)c2ccc(C)cc2C)c(=O)c2cc(F)c(N3CCCC3)cc21	AID inh 22.4µM, UDG counter inconclusive
Cc1ccc(-n2[nH]c(CSc3nnnn3-c3ccccc3)cc2=O)cc1	UDG counter 89.1µM
Oc1ccc(NCc2ccc(OCc3ccccc3)cc2)cc1	AID inh 2.8µM
Cc1ccc2c(CN3CCCCCC3)cc(=O)oc2c1	none
COc1cc(/C=C/c2nc(C#N)c(N(C)C)o2)cc(OC)c1OC	none
CCN(CC)c1cc(C)c2cc(NC(=O)c3cccc(OC)c3)ccc2n1	AID inh 79.4µM
CCNc1sc(C(C)=O)c(N)c1C#N	none
CCOc1ccc(C(=O)c2cn(CC(=O)Nc3ccc4c(c3)OCO4)c3ccc(OCC)cc3c2=O)cc1	none
COc1cc(OC)c(NC(c2nnc(-c3ccccc3)o2)c2ccc(F)cc2Cl)cc1Cl (configuration not stated)	none
Cc1cccn2c(=O)c3cc(C(=O)NC(C)c4ccccc4)c(=N)n(CCOCCO)c3nc12 (configuration not stated)	none
CCN(CC)C(=O)c1ccc2c(c1)N(Cc1c(F)cccc1Cl)C(=O)c1ccccc1S2	AID inh 70.8µM
Cc1cccc(-n2c(SCc3nc(-c4ccccc4C)no3)nnc2-c2ccccc2)c1	none
CCc1ccccc1N/N=C(/c1ccccc1)c1ccc(Br)cc1	none
COc1cc2c(=O)c(S(=O)(=O)c3ccc(C)cc3)cn(Cc3cccc(C)c3)c2cc1OC	AID inh 39.8µM
Cc1ccc(NC(=O)c2c(C)nc3sc(C(=O)Nc4ccc(F)cc4)c(N)c3c2-c2ccc(Cl)cc2)c(C)c1	AID inh 31.6µM, UDG counter 89.1µM
CCN1c2cc(C)ccc2-n2cccc2C12CCN(C(=O)Nc1cc(OC)c(OC)c(OC)c1)CC2	AID inh inconclusive, UDG counter 89.1µM
CCn1cc2nc(SCc3cccc(C(F)(F)F)c3)n(CCc3ccccc3)c(=O)c2n1	AID inh inconclusive
Cc1nnc(SCc2nc(-c3ccc(Cl)cc3)no2)n1-c1ccc(F)cc1	AID inh inconclusive, UDG counter 79µM
CCCCCOc1ccc(C(=O)C(CCC(CNC(C)(C)C)C(=O)c2ccc(OCCCCC)cc2)CNC(C)(C)C)cc1 (configuration not stated)	AID inh inconclusive
CCOC(=O)c1ccc(NC(=O)CC2SC(c3cc4ccccc4oc3=O)=NC2=O)cc1 (configuration not stated)	none
COc1ccc2[nH]c(C)c(C(=O)CN3CCC(Cc4ccccc4)CC3)c2c1	UDG counter 89.1µM
c1ccc(CNCc2ccc(OCc3ccccc3)cc2)cc1	none
O=S1(=O)c2ccccc2N(Cc2ccc(Cl)cc2)c2ccccc21	AID inh 79.4µM
Cc1cccc(C(=O)n2nc(NCc3cccs3)nc2NCc2cccs2)c1	none
Cc1cccc(N(C)S(=O)(=O)c2cc(-c3cnc(C4CC4)o3)ccc2C)c1	AID inh inconclusive, UDG counter 79.4µM
COc1ccc(NC(=O)CN(Cc2ccccc2)S(=O)(=O)c2ccc(C)cc2)cc1Cl	UDG counter 89.1µM
Cc1ccc(N)c(O)c1	none
Cc1cc(/C=C(\C#N)c2nc3ccccc3[nH]2)cc2c1OC(C)C2 (configuration not stated)	none
Cc1noc2ncnc(NCCc3ccccc3)c12	AID inh inconclusive
O=C(Nc1ccc(OC(F)(F)F)cc1)C1CCN(S(=O)(=O)c2cccs2)CC1	UDG counter inconclusive
Cc1ccc(-c2noc(CSc3nnc(C)n3-c3ccc(F)cc3)n2)cc1	UDG counter inconclusive
CCCCC(=O)Nc1oc2c(C)cccc2c(=O)c1-c1cc(OC)c(OC)c(OC)c1	none
COc1ccccc1Cn1cc(C(=O)c2ccc(Cl)cc2)c(=O)c2ccccc21	none
CCc1ccc(NS(=O)(=O)c2cc(-c3cnc(C4CC4)o3)ccc2C)cc1	none
CCOC(=O)c1c(-c2ccccc2)nc2ccccc2c1-c1ccccc1	none
CC(=O)N1CCc2c(sc3nc(SCC(C)C)n(-c4ccc(F)c(Cl)c4)c(=O)c23)C1	none
CCc1ccc(CSc2nc(-c3ccccc3F)nc3c2Cc2c(CO)cnc(C)c2O3)cc1	none
Cc1ccc(-c2noc(CN(C(=O)COc3cc(C)cc(C)c3C)C(C)C)n2)cc1	AID inh 79.4µM
Cc1ccc(-c2noc(CSc3nnc(C4CC4)n3-c3ccccc3)n2)cc1	UDG counter 89µM
Cc1ccccc1Cn1c(SCc2ccc(C(=O)NCc3cccs3)cc2)nc2ccncc21	none
CCOC(=O)C1=C(C)NC(=O)NC1c1cn(-c2ccccc2)nc1-c1ccc(OCC)cc1 (configuration not stated)	AID inh inconclusive
Cc1cccc(N(CC(=O)N(C)Cc2ccccc2)S(=O)(=O)c2ccccc2)c1C	AID inh 35.5µM
CN(C)CCCn1c(-c2ccc(COc3ccc(Br)cc3)o2)n[nH]c1=S	none
CN1CCN(c2nc3c(S(=O)(=O)c4ccc(Cl)cc4)nnn3c3ccsc23)CC1	AID inh inconclusive
COc1cccc(Cn2cc(C(=O)c3ccc(Cl)cc3)c(=O)c3ccccc32)c1	AID inh 28.2µM
COc1cccc(Cc2nc3ccccc3nc2SCC(=O)N2CCCCC2C)c1 (configuration not stated)	AID inh inconclusive
FC(F)(F)c1ccccc1N/N=C1/CCc2ccccc21	none
N#Cc1nc(-c2ccccc2F)oc1N1CCCCCC1	none
Cc1ccc(S(=O)(=O)c2cn(C)c3cc(N4CCCC4)c(F)cc3c2=O)c(C)c1	none
CCOc1ccc(NC(=O)CC2Nc3cccc4cccc(c34)NC2=O)cc1 (configuration not stated)	AID inh 50.1µM, UDG counter inconclusive
COc1ccc(CNCCC(c2ccc3c(c2)OCO3)c2ccccc2OC)cc1 (configuration not stated)	AID inh 50.1µM
COc1cc(/C=C(/C#N)C(=O)c2ccccc2)cc(Cl)c1OC(C)C	none
COc1ccc(CNC(=O)c2nn(C)c3c2CS(=O)(=O)c2ccccc2-3)cc1	none
COCCNC(=O)c1ccc2c(c1)N(Cc1c(F)cccc1Cl)C(=O)c1ccccc1S2	none
COc1ccc(CNC(=O)C(=O)NCC(c2ccc3c(c2)OCO3)N2CCOCC2)cc1 (configuration not stated)	none
Cc1cccc(-c2nc(C#N)c(NCc3ccccc3)o2)c1	UDG counter inconclusive
O=C(/C=C/c1ccc(-c2ccccc2Cl)o1)c1ccccc1Br	none
CCn1cc2nc(SCc3cccc(C(F)(F)F)c3)n(Cc3ccc(Cl)cc3)c(=O)c2n1	AID inh 25.1µM
Cc1ccc(C)c(-c2csc(Nc3ccc(S(=O)(=O)Nc4nc(C)cc(C)n4)cc3)n2)c1	AID inh inconclusive, UDG counter 89.1µM
Cc1[nH]c2ccccc2c1C(C(=O)O)N1CCN(Cc2cccc3ccccc23)CC1 (configuration not stated)	none
CCN(CC)c1ccc(/C=N/NS(=O)(=O)c2ccc(Cl)cc2)cc1	none
S=c1nccc(-c2ccccc2)[nH]1	none
COc1cccc(-n2c(SCC(=O)Nc3cccc(C)c3)nc3c([nH]c4ccccc43)c2=O)c1	AID inh 12.6µM
O=c1c2ccccc2c(-c2cccs2)nn1CC(O)COCc1ccccc1F (configuration not stated)	none
Cc1ccc(C)c(C(=O)CSc2nc(-c3ccccc3)nc3c2CCCC3)c1	none
O=S(=O)(NCCc1nnc2ccc(SCc3cccc(Cl)c3)nn12)c1ccccc1	AID inh 39.8µM
